In all, about 2,100 compounds went through this assay and about 670 (32%) were called active. About 50% were inconclusive and are not listed. The list shows a part of the results. A number with no mark means an inactive call. The call rests on the fitted dose curve; in most records, active means well fitted inhibition curve with a large enough effect; inconclusive means small, poorly fitted or top-dose-only effect; inactive means no such curve, though single readings can be large or run the other way.
Test: CMV-Luciferase Counterscreen for Inhibitors of ATXN expression; further: nearly all actives have a fitted effect of over 55% in size
Details: HEK-293 CMV-luciferase reporter, luminescence, 24 h; series mostly up to 57.5 µM; activity change, negative = inhibition: at the top concentration
Text: PI: Daniel Scoles Ph.D. University of Utah School of Medicine, Salt Lake City, Utah MLPCN Grant: NS073009 Spinocerebellar ataxia type 2 (SCA2) is a multisystem neurodegenerative disease caused by a dominantly acting mutation leading to expansion of a polyQ domain in the ataxin-2 protein (ATXN2). SCA2 patients develop progressive ataxia and later lose function in other neuronal systems. Prominent parkinsonian signs develop in some patients. Like many neurodegenerative disorders, no symptomatic or disease-modifying treatments are known. The primary objective of the proposed research is to identify compounds inhibiting ATXN2 expression and to test them for efficacy in SCA2 mouse models. We have developed a cell-based assay paired with an in vivo mouse model using identical luciferase expression constructs. This approach takes advantage of an ATXN2-luciferase transgene, with the luciferase gene flanked by the upstream and downstream portions of the ATXN2 gene. Here we describe a 5-7 dose quantitative high thoroughput screen (qHTS) for compounds lowering ATXN2 expression. We screened the NIH Molecular Libraries Small Molecule Repository (MLSMR) and NCGC's mechanistically annotated (MIPE) and drug repurposing (NPC) collections of compounds for lowering expression of an ATXN2-luciferase reporter in HEK-293 cells. The assay is a multiplexed cell viability assay to ensure target reduction in the absence of cytotoxicity. Secondary qHTS assays included a CMV-luciferase reporter expressed in HEK-293 cells as well as a biochemical assay using recombinant luciferase to detect inhibitors of the reporter enzyme. Compounds that inhibit ATXN2 expression but is not cytotoxic were selected for confirmatory and secondary screens.
PROTOCOL TABLE (as described by Inglese J, Shamu CE and Guy RK. 2007) SEQUENCE No. (e.g., 1, 2, 3, etc.); PARAMETER (e.g., Cells, Incubation, Reagent, etc.); VALUE; DESCRIPTION. 1; Cells; 4 uL; white, solid bottom, 1536-well Greiner assay plate. 2; Incubation; 2 hr; 37 degree C in 5% humidified CO2. 3; Compounds; 23 nL; Kalypsis pintool (Wako USA) equipped with a 1536-well pin head. 4; Incubation; 24 hr; 37 degree C in 5% humidfified CO2. 5; Reagent; 1 uL; Gly-Phe-7-Amino-4-trifluoromethylcoumarin. 6; Incubation; 30 min; 37 degree C in 5% humidfified CO2. 7; Detection; Fluorescence; Viewlux plate reader (PerkinElmer). 8; Reagent; 3 uL; SteadyGlo luciferase solution (Promega). 9; Incubation; 5 min; room temperature. 10; Detection; Luminescence; ViewLux plate reader (PerkinElmer). NOTES (numbers refer to Sequence numbers above) 1. HEK-293 cells expressing CMV-luciferase reporter (designated as SC cells) were suspended in phenol-red free DMEM and dispensed in assay plates using a Multidrop Combi dispenser (Thermo Fisher Scientific). 2. Assay plates were incubated. Evaporation was prevented by covering assay plates with metal lids containing holes to allow gas diffusion. 3. Compounds were added in a dose response manner with the final concentrations of 57, 11.4, 2.28, 0.46, 0.091, 0.018, 0.0037 uM. Vehicle-only plates, with DMSO being pin-transferred to columns 5-48, were inserted uniformly at the beginning and the end of each library to monitor and record any shifts in assay performance. 5. 125 uM Gly-Phe-7-Amino-4-trifluoromethylcoumarin (MP Biomedicals) working concentration was used at a final concentration of 25 uM. 7. To assess cell viability; the assay plates were read using the ViewLux high-throughput CCD imager (PerkinElmer), wherein single end-point fluorescence measurement was acquired (excitation 405/10; emission 540/25 nm). 8. Detection reagent SteadyGlo Luciferase (Promega) was added to the assay plate. 10. Luminescence is then measured on the ViewLux imager equipped with a clear emission filter using a 2 sec exposure. […]
On the % scale 0 is the no-effect control and ±100 the full control effect; potency means the concentration at half of the fitted maximal effect.

Compound | activity change, negative = inhibition | Potency
CCCCCOc1ccc(C)cc1CN(CCCl)CCCl | – | 15.8 µM (active)
Cc1cccc(C)c1-n1nnnc1C(c1cc2ccccc2o1)N1CCC(n2c(=O)[nH]c3ccccc32)CC1 (stereo unspecified) | – | 8.91 µM (active)
COc1ccc(N=Cc2c(O)n(-c3ccc(C)cc3)c(=O)[nH]c2=O)cc1 | -14.8% | –
CCCCCCC(=O)N/N=C/c1c(O)n(CCc2ccccc2)c(=O)[nH]c1=O | – | 6.31 µM (active)
COc1ccc2c(c1)C(c1ccc(N(CCCl)CCCl)cc1)=NCC2 | – | 22.4 µM (active)
CC12CCC(O)CC1CCC1C2CCC2(C)C(C3=CC(=O)OC3)C(O)CC12O (stereo unspecified) | 42.2% | –
C[C@H]1CCC[C@@H](O)CCC/C=C/c2cc(O)cc(O)c2C(=O)O1 | -23.1% [at 11.4 µM] | –
CCC1CN2CCc3cc(OC)c(OC)cc3C2CC1CC1NCCc2c1[nH]c1ccc(O)cc21 (stereo unspecified) | – | 0.0891 µM (active)
COC1C(O)C(C)OC(OC2CCC3(C)C(CCC4C3C(O)CC3(C)C(C5=CC(=O)OC5)CCC43O)C2)C1O (stereo unspecified) | -8.96% | –
CCCCN=C[C@]12CCC(O)CC1(O)CCC1[C@@H]2CC[C@]2(C)[C@H](C3C=CC(=O)O3)CCC12O (stereo partly specified) | 12.4% | –
Cc1ccc(-c2nc(N(C)C3CCN(C)CC3)c3ccccc3n2)cc1 | – | 17.8 µM (active)
COc1ccc(C[C@H]2NC[C@H](O)[C@H]2OC(C)=O)cc1 | – | 0.0631 µM (active)
COc1ccc(CC2NCC(O)C2OC(C)=O)cc1 (stereo unspecified) | – | 0.316 µM (active)
NC(Cc1ccc(F)cc1)c1csc(Nc2ccccn2)n1 (stereo unspecified) | -4.04% | –
C[C@]12CC[C@H](O)C[C@H]1CC[C@@H]1C2CC[C@]2(C)[C@@H](C3=CC(=O)OC3)[C@@H](O)C[C@]12O (stereo partly specified) | -13.9% [at 11.4 µM] | –
CC(C)(C)n1nnnc1C(CCc1ccccc1)N1CCC(n2c(=O)[nH]c3ccccc32)CC1 (stereo unspecified) | – | 20 µM (active)
CCn1c(O)c(/C=N/NC(=O)c2ccccc2)c(=O)n(CC)c1=S | -28.6% | –
C[C@H]1[C@@H](OS(=O)(=O)O)C[C@@H]2C[C@H]([C@@H](O)c3cc(=O)[nH]c(=O)[nH]3)NC3=NC[C@H]1N32 | – | 14.1 µM (active)
COc1cc2nc(CN3CC=C(c4ccccc4)CC3)[nH]c(=O)c2cc1OC | 155% | –
COc1ccc(CC2C(=O)NC(C)C(=O)N(C)C3C(=O)N(C)C(Cc4ccc(O)c(c4)Oc4ccc(cc4)C3O)C(=O)NC(C)C(=O)NC(C)C(=O)N2C)cc1 (stereo unspecified) | – | 0.891 µM (active)
CCCCCCC(=O)N/N=C/c1c(O)n(CCCC)c(=S)[nH]c1=O | – | 12.6 µM (active)

Compound | activity change, negative = inhibition | Potency
c1ccc2sc(N3CCNCC3)nc2c1 | -25.2% | –
CCCCC(=O)N/N=C/c1c(O)n(CCC2=CCCCC2)c(=O)[nH]c1=O | – | 10 µM (active)
CCC1(OC(=O)CN)C(=O)OCc2c1cc1n(c2=O)Cc2cc3ccccc3nc2-1 (stereo unspecified) | -43.6% [at 11.4 µM] | –
O=c1[nH]c2ccccc2n1C1CCN(C(CCc2ccccc2)c2nnnn2C2CCCC2)CC1 (stereo unspecified) | – | 14.1 µM (active)
CCC(C)N1C(=O)/C(=C\c2cnc(N(C)C)nc2)C(=O)NC1=S (stereo unspecified) | -6.13% | –
O=C(CSC1c2ccccc2-c2ccccc21)N/N=C/c1ccccc1O | – | 3.16 µM (active)
COc1cccc2c1cc([N+](=O)[O-])c1c(C(=O)O)cc3c(c12)OCO3 | 6.44% | –
CC12CCC3C(CCC4(O)CC(O)CCC34C=NO)C1(O)CCC2C1=COC(=O)C1 (stereo unspecified) | -13.2% | –
CCOC(=O)[C@]12Cc3ccsc3[C@H]1N(Cc1ccccc1)C(=O)c1ccccc12 | – | 3.16 µM (active)
COc1cccc(C(c2nnnn2-c2ccc3c(c2)OCCO3)N2CCC(n3c(=O)[nH]c4ccccc43)CC2)c1OC (stereo unspecified) | – | 3.16 µM (active)
CC(=O)O[C@H]1[C@H]2O[C@]23[C@@H]2CC[C@]4(O)C[C@@H](O)CC[C@]4(C)C2CC[C@]3(C)[C@H]1c1ccc(=O)oc1 (stereo partly specified) | -18.3% [at 11.4 µM] | –
C[C@@H]1O[C@@H](O[C@@H]2C=C3CC[C@@H]4C(CC[C@]5(C)[C@@H](c6ccc(=O)oc6)CC[C@]45O)[C@@]3(C)CC2)[C@H](O)[C@H](O)[C@H]1O (stereo partly specified) | -13.5% | –
COC1C(O)C(C)OC(OC2C(Oc3cccc4c(O)c5c(=O)oc6ccc(C)c7c(=O)oc(c34)c5c67)OC(C)C(O)C2O)C1O (stereo unspecified) | -15.7% [at 11.4 µM] | –
CSCCC(c1nnnn1-c1c(C)cccc1C)N1CCC2(CC1)C(=O)NCN2c1ccccc1 (stereo unspecified) | – | 28.2 µM (active)
N#Cc1cn(C2OC(CO)C(O)C2O)c2ncnc(N)c12 (stereo unspecified) | -77.3% [at 11.4 µM] | –
CC1OC(OC2C(O)CC(OC3C(O)CC(OC4CCC5(C)C(CCC6C5CCC5(C)C(C7=CC(=O)OC7)C(O)CC65O)C4)OC3C)OC2C)CC(O)C1O (stereo unspecified) | -15% | –
COC(=O)c1nc(-c2ccc3c(n2)C(=O)C(N)=C(OC)C3=O)c(N)c(-c2ccc(OC)c(OC)c2O)c1C | – | 14.1 µM (active)
C=CCCC[C@@H]1OC(=O)CNC(=O)C([C@@H](C)CC)NC(=O)[C@@H]2CCCN2C(=O)C([C@@H](C)CC)OC(=O)[C@H](Cc2ccccc2)N(C)C(=O)[C@H](C(C)C)NC(=O)C1(C)C (stereo partly specified) | – | 3.98 µM (active)
CC12CCC(O)CC1CCC1C2CCC2(C)C(C3=CC(=O)OC3)CCC12O (stereo unspecified) | 9.59% | –
C[C@H]1CCC[C@H](O)CCCCCc2cc(O)cc(O)c2C(=O)O1 | 13.6% [at 11.4 µM] | –

Source: PubChem BioAssay AID1745847 (National Center for Advancing Translational Sciences (NCATS), 2022)
